# tim10-1 inh: inhibits growth of tim10-1 mutant yeast; S. cerevisiae tim10-1 ts strain growth, BacTiter-Glo, 24 h; inhibition, % at 20 µM; actives 2.2% (n = 330,000); AID 463190;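 active = inhibition of at least 40%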;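 also: mutant grown at 25 °C; 0% = DMSO wells with yeast and 100% = wells holding no yeast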
# PfHsp90 yeast 2: growth inhibition of yeast expressing Plasmodium Hsp90; inhibition, % at 9.4 µM; actives 0.32% (n = 310,000); S. cerevisiae expressing PfHsp90, BacTiter-Glo ATP, 48 h; yeast lacking PDR1 and PDR3 efflux regulators;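 active = every replicate shows inhibition above about 80%, whatever the replicate mean, limit read from the data; inconclusive = mean inhibition reaches the set limit but some replicate falls short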;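 also: 0% = DMSO neutral controls and 100% = 20 µM radicicol positive controls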
# tim23-1 inh: inhibits growth of tim23-1 mutant yeast; S. cerevisiae tim23-1 growth, BacTiter-Glo luminescence, 24 h; inhibition, % at 20 µM; actives 1.3% (n = 330,000);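 active = growth inhibition of the mutant yeast at or above 50%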;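 also: temperature-sensitive mutant grown at 25 °C; plate controls were DMSO-treated mutant yeast for no effect and medium wells lacking yeast for full effect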
# TIM10 inh: growth inhibitors of TIM10 yeast strain; S. cerevisiae TIM10 strain growth, BacTiter-Glo luminescence, 24 h; inhibition, % at 10 µM; actives 1.4% (n = 330,000); AID 463195;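 active = inhibition of 40% or more at the single tested concentration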;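 also: wild-type TIM10 isogenic control strain grown at permissive 25 °C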
# SUMO Mot1 rescue: inhibitors of SUMOylation pathway: yeast Mot1-301 growth rescue | actives 1% (n = 320,000) | growth rescue, % at 18.8 µM | S. cerevisiae Mot1-301 growth rescue, ATP luminescence, 38.5C; percent above DMSO median, 100 means doubled;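 active = every valid replicate shows activation above 250% relative to neutral control wells; inactive = the rest, any valid replicate at or below 250%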;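 also: OY570 slx delta 5 strain wells were the positive control but not used for scaling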
# tim10-1 confirm: confirmation of tim10-1 mutant yeast growth inhibitors; shares compounds with tim10-1 inh; actives 56% (n = 7,400); inhibition, % at 20 µM; S. cerevisiae tim10-1 ts strain growth, BacTiter-Glo, 24 h;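 active = inhibition of yeast growth at or above a set limit in either of two repeat tests at 20 µM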;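 also: tim10-1 mutant grown at permissive 25 °C to find synthetic lethal compounds; 0% = DMSO yeast wells and 100% = medium wells without yeast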
# TIM10 conf: TIM10 yeast growth inhibition, confirmed | shares compounds with TIM10 inh | S. cerevisiae tim10 strain growth, BacTiter-Glo luminescence, 24 h | inhibition, % at 10 µM | actives 63% (n = 4,600);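 active = inhibition of yeast growth at or above a set limit in either of two replicates at 10 µM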;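 also: this counterscreen used the strain with wild-type TIM10; 0% = yeast with DMSO and 100% = medium wells lacking yeast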
# * hit, by the source's call; ? = inconclusive; . = not tested or not shown. Only some compounds are listed: those with a hit (about 4.4% of all), similar ones and a draw of the others.
SMILES,tim10-1 inh,PfHsp90 yeast 2,tim23-1 inh,TIM10 inh,SUMO Mot1 rescue,tim10-1 confirm,TIM10 conf
Cc1ccc2cc3cc(C(=O)NCCCN4CCc5ccccc5C4)oc3nc2c1,51*,-1,47,64*,-4,35*,5
CC(/C=N/n1c(C2CCCCC2)n[nH]c1=S)=C\c1ccccc1,48*,-29,38,49*,5,19,31*
COC(=O)c1ccc(NC(=S)NCCc2ccccc2)cc1,-7,6,14,15,20,.,.
C[C@H](CO)N1C[C@H](C)[C@@H](CN(C)C(=O)Nc2ccc3c(c2)OCO3)Oc2ccc(NS(=O)(=O)c3cn(C)cn3)cc2C1=O,11,-1,14,-3,54,.,.
Cc1ccc2cccc(NC(=S)NC(=O)c3ccccc3)c2n1,43*,.,17,42*,-11,31*,43*
O=C(Oc1cccnc1)c1ccccc1[N+](=O)[O-],52*,-1,32,50*,-6,33*,33*
O=c1cc(-c2c(F)c(F)c(F)c(F)c2F)oc2c(F)c(F)c(F)c(F)c12,42*,.,31,54*,2,46*,41*
COC(=O)c1sc(NC(=O)c2c(F)cccc2F)c(C#N)c1C,45*,.,29,41*,9,38*,26
CCN1C(=O)c2cccc3c(S(=O)(=O)N(C(=O)c4cccnc4)c4ccc(OC)cc4)ccc1c23,5,4,46,-8,3,.,.
Cc1ccc(C(CC(=O)N2CCCC2)c2ccccc2)c(O)c1C (centres undefined),41*,8,32,72*,-1,14,33*
C=CCCC(=O)N1CCC(n2nccc2NC(=O)c2ccccc2C)CC1,8,-4,13,1,-3,.,.
COc1ccccc1NC(=S)NNC(=S)Nc1ccc(OC(F)F)cc1,36,1,19,12,2,.,.
CCCCNC(=S)N/N=C/c1ccc(C)s1,57*,-13,38,58*,.,42*,54*
O=C(NC(=S)Nc1ccccc1)C1CCCCC1,26,18,24,0,-4,.,.
CCCCN(CC)CCCNC(=O)c1cc2cc3ccc(C)cc3nc2o1,25,-30,23,32,10,.,.
COc1ccc2cc3cc(C(=O)Nc4ccccc4N4CCN(C)CC4)oc3nc2c1,55*,8,22,44*,95,44*,-16
CC1(C)CC(/C=C/c2ccccc2)=Nc2ccccc2N1,49*,2,46,67*,-27,54*,58*
CC1CN(C(=O)CCC(=O)NCc2ccc(Cl)cc2)c2ccccc2S1 (centres undefined),31,3,26,9,6,.,.
CN(C)S(=O)(=O)Oc1cccc(C(=O)Nc2cccc(Cl)c2)c1,55*,.,46,77*,-1,46*,72*
C/C(=N/NC(=S)Nc1cccc(C)c1)c1cccc([N+](=O)[O-])c1,52*,-13,36,49*,-3,43*,41*
Nc1c(C(=O)c2ccccc2)oc2ccc(Br)cc12,45*,-35,29,52*,2,18,33*
Cc1ccc(O)c(-c2cc(-c3cccc(F)c3)n[nH]2)c1,53*,100*,36,43*,83,34*,21
COc1ccc(-c2nncnn2)cc1,84*,.,42,89*,-19,79*,21
CC(C)n1cnc2cc(NC(=O)c3ccco3)ccc21,1,-11,30,-4,-11,.,.
Nc1nnnn1/N=C/C(Br)=C/c1ccccc1,46*,-5,37,55*,5,48*,53*
SMILES,tim10-1 inh,PfHsp90 yeast 2,tim23-1 inh,TIM10 inh,SUMO Mot1 rescue,tim10-1 confirm,TIM10 conf
CC(=O)Nc1ccc(Nc2nc(-c3sc(C)nc3C)cs2)cc1,3,1,11,5,-14,.,.
CCn1c(SCc2cccc(F)c2)nnc1-c1ccncc1,36,-8,20,4,-3,.,.
O=S(=O)(c1ccccc1)c1cnn(-c2ccccc2)c1-c1ccc(F)cc1,33,-17,30,20,0,.,.
CCc1cc2ccc(C)cc2nc1SCC(=O)NNC(=O)c1ccco1,40*,-14,12,42*,-6,20,15
CC(C)Cn1nc(NC(=O)C2CCCO2)c2cc3ccccc3nc21 (centres undefined),2,2,37,-8,-15,.,.
COc1ccccc1/C=C/C(=O)c1ccc(NC(C)=O)cc1,43*,3,33,44*,6,24,-3
CCOC(=O)c1sc(NC(=O)C2CCC2)cc1C,44*,-7,49,55*,-3,42*,36*
CN(C)c1ccc(C(O)P(=O)(OC2CCCCC2)OC2CCCCC2)cc1 (centres undefined),21,-2,39,24,1,.,.
O=C(/C=C/c1cccc(OCc2ccccc2)c1)c1cccnc1,57*,1,37,65*,-23,50*,52*
COc1ccc(C2(c3ccc(OC)cc3)NC(=O)N(CC(=O)NCC(C)c3ccccc3)C2=O)cc1 (centres undefined),-5,-11,-1,6,28,.,.
CN1CCc2c(C#N)c(N3CCCCC3)nc(NCc3ccccc3)c2C1,48*,.,25,43*,44,32*,17
Cc1cn(CC(=O)NCc2ccccc2)c(=O)[nH]c1=O,.,18,.,.,.,.,.
N/C(=N\OC(=O)N1CCOCC1)c1ccc(Br)cc1,60*,-4,37,50*,.,61*,41*
O=C1CN(S(=O)(=O)c2cc(Br)ccc2Br)CCN1,-8,6,-9,0,-3,.,.
c1ccc2c(c1)ccc1[nH]c3c(c12)CCCC3,.,7,.,.,.,.,.
Cc1cc(C(=O)Nc2ccc(S(=O)(=O)N3CCCC3)cc2)cs1,44*,-21,44,56*,25,40*,36*
N#Cc1c(N2CCN(c3ccc([N+](=O)[O-])cc3)CC2)[n+](=O)c2ccc(Cl)cc2n1[O-],.,-11,.,.,.,.,.
COc1cc(NC(=O)CSc2nnc3ccc(-c4cccnc4)nn23)cc(OC)c1,-15,12,-19,-12,4,.,.
